Screening data from PubChem.
USP1-UAF1 inh = Inhibitors of USP1/UAF1: Primary Screen | Ubiquitin carboxyl-terminal hydrolase 1 (Homo sapiens), O94782 | hit rate 0.23% among 390,000 | Potency, µM (doses to about 57.1 µM), without a hit: at the top dose activity change, negative = inhibition, usual class: inhibitors | recombinant USP1/UAF1, Ub-Rhodamine cleavage fluorescence; also: % is scaled to controls: 0 for no effect and ±100 for the full control effect; nearly all actives have a fitted effect of over 60% in size
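In this screen, compounds sit with the deubiquitinase complex (1nM) for 15 min at room temperature before Ub-Rho is added at 150nM final. Fluorescence rise is then followed for 6 reads every 60 seconds.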
EPAC2 ag = qHTS for Agonist of cAMP-regulated guanine nucleotide exchange factor 4 (EPAC2): primary screen. EPAC2 activation, biochemical qHTS; response scale: 100% = 6.5 mM cAMP response. Rap guanine nucleotide exchange factor 4 (Homo sapiens), Q8WZA2. AID 720711, 2013. hit rate 0.079% among 360,000. Potency, µM (titrated, usually from 154 µM), for inactives: at the highest dose activation, usual class: activators; also: nearly all actives have a fitted effect of over 50% in size
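Compounds were added across a concentration range to EPAC2 (100 nM), RAP1B-BODIPY-GDP (250 nM) and GDP (50 uM). After 5 min at room temperature, fluorescence was recorded at 5-min intervals for 30 min.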
12-LOX inh = Primary qHTS assay for inhibitors of human arachidonate 12S-lipoxygenase (ALOX12): Round 2 | Potency, µM (series often up to 108 µM), without a hit: at the top dose activity change, negative = inhibition, actives largely listed as inhibitors | hit rate 1.1% among 580,000 | purified 12hLO, xylenol orange hydroperoxide absorbance | Polyunsaturated fatty acid lipoxygenase ALOX12 (Homo sapiens), P18054; also: % is scaled to controls: 0 for no effect and ±100 for the full control effect
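Purified human 12hLO at 150 nM in 25 mM Hepes, 0.01% Triton X-100, pH 7.0, preincubated 15 min at room temperature with compound. Reaction started with 40 uM arachidonic acid, 30 min at room temperature. Hydroperoxide measured by Fe-xylenol orange, 573/405 nm absorbance ratio.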
EPAC2 antagonist = qHTS for Antagonist of cAMP-regulated guanine nucleotide exchange factor 2 (EPAC2): primary screen. Rap guanine nucleotide exchange factor 4 (Homo sapiens), Q8WZA2. EPAC2 GEF exchange of Rap1B-BODIPY-GDP, fluorescence. Potency, µM (top dose mostly 114 µM), inactives show top-dose activity, negative = inhibition, actives largely listed as inhibitors. hit rate 0.18% among 360,000. AID 720708, 2013; also: % is scaled to controls: 0 for no effect and ±100 for the full control effect; nearly all actives have a fitted effect of over 45% in size
EPAC1 antag = qHTS for Antagonist of cAMP-regulated guanine nucleotide exchange factor 3 (EPAC1): primary screen | Rap guanine nucleotide exchange factor 3 (Homo sapiens), O95398 | EPAC1 GEF assay, Rap1b-BODIPY-GDP exchange fluorescence | Potency, µM (titrated, usually from 115 µM), inactives show at the highest dose activity change, negative = inhibition, most hits filed as inhibitors | hit rate 0.14% among 360,000;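 also: plate controls were vehicle for no effect and positive control for full effect; nearly all actives have a fitted effect of over 50% in size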
EPAC1 ag = qHTS for Agonist of cAMP-regulated guanine nucleotide exchange factor 3 (EPAC1): primary screen; Rap guanine nucleotide exchange factor 3 (Homo sapiens), O95398; Potency, µM (titrated, usually from 154 µM), without a hit: at the top dose activation, hits mostly activators; EPAC1 agonist qHTS, biochemical assay; response scale: 100% = response to 6.5 mM cAMP; hit rate 0.073% among 360,000; also: nearly all actives have a fitted effect of over 60% in size
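Nucleotide exchange by EPAC1 (100 nM) on Rap1B–BODIPY-GDP (250 nM) in the presence of 50 uM GDP is tracked fluorescently at 480/540 nm over 30 min. Signals are normalized to a 6.5 mM cAMP control.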
Starred values were filed as active, the others as inactive; ? = inconclusive; . = not tested or not shown; ! = not active in a repeat; [ ] = dose if it differs, or a comment. This is a sample that favours compounds with a hit; in the whole collection about 1.3% have one here. Calls follow the shape of the dose curve; as a rule, active = well fitted curve in the direction sought with a large enough effect; inconclusive = small, poorly fitted or top-dose-only effect, or another doubt; inactive = no such curve, though single readings can be large; an effect the other way counts as inactive or inconclusive. Potency is read from the fitted curve at half-maximal effect.

SMILES	USP1-UAF1 inh	EPAC2 ag	12-LOX inh	EPAC2 antagonist	EPAC1 antag	EPAC1 ag
COc1ccc(-n2c(SCC(=O)Nc3ccc(Br)cc3)nc(O)cc2=O)cc1	7%	0%	2.2µM*	0%	?	-4%
COc1ccc(N)c2c1C(=O)c1ccccc1C2=O	-6%	-3%	11%	-18%	3%	-3%
CCOC(=O)c1cc2c(=Cc3ccc(N(C)C)cc3)c3ccccc3n2[n+]1C	16µM*	15%	?	-4%	-11%	18%
O=C(c1ccccc1)c1ccc(O)cc1O	28µM*	100µM*	-19%	96%	107%	100µM*
Cc1ccc(C)c(-c2csc(Nc3ccc(S(N)(=O)=O)cc3)n2)c1	.	.	-29%	.	.	.
O=C(CN1C(=O)c2ccccc2S1(=O)=O)NCCSCc1ccccc1Cl	-15%	16%	?	14%	-2%	15%
O/N=C1\CCC\C1=C/c1ccco1	-19%	-4%	?	5%	10%	0%
COC(=O)c1ccc(CNC(=O)Cn2c(Cl)nc3c2c(=O)n(C)c(=O)n3C)cc1	.	.	6%	.	.	.
Cc1c(C(=O)N(Cc2nc3ccccc3c(=O)[nH]2)C(C)C)oc2ccccc12	.	.	-2%	.	.	.
O=C1Nc2ccccc2N=C(c2ccccc2)C1Br (centres undefined)	-23%	15%	40µM*	-25%	-9%	1%
Cc1cc(C)cc(-n2c(C)cc(C(=S)N3CCOCC3)c2C)c1	-3%	21%	-29%	2%	-2%	12%
O=C(CSc1nc2ccccc2n1CCc1ccccc1)c1ccc(O)c(O)c1	2%	13%	25µM*	-6%	?	1%
Clc1cccc(N/N=C(/c2ccccc2)c2ccncc2)c1	.	.	40µM*	.	.	.
CC1CCN(S(=O)(=O)c2ccc3nc(Nc4ccc(C#N)cc4)ccc3c2)CC1	-12%	.	?	.	.	.
CCC(C)Nc1nc(-c2c[nH]c3ccccc23)cs1 (centres undefined)	?	9%	50µM*	2%	-20%	-8%
C(=N\N=C1c2ccccc2-c2ccccc21)/c1cccnc1	.	.	10%	.	.	.
CCC(=O)NCC(=O)NC1CCN(S(=O)(=O)c2ccc(NC(C)=O)cc2)CC1	.	.	7%	.	.	.
COc1cc(Br)cc(C(=O)N2CCc3ccccc32)c1OC	-23%	11%	6%	35µM*	3%	6%
CCn1cc(-c2cc(C(=O)O)c3ccccc3n2)c(C)n1	-14%	9%	13µM*!	9%	1%	-1%
COC(=O)c1ccc2nc(-c3ccc(Cl)cc3)c(Cc3ccc(OC)cc3C)n2c1	.	17%	?	-6%	-13%	11%
Cc1cc(Br)ccc1NC(=O)C1C2CCC(O2)C1C(=O)O (centres undefined)	-15%	-3%	5µM*	0%	-16%	13%
O=C1C(N2CCOCC2)=C(n2nnc3ccccc32)C(=O)c2ccccc21	14µM*	2%	0%	-2%	-28%	1%
Cc1cccc(C(=O)Nc2ccc(NC(=S)NC(=O)c3cccc(Cl)c3)cc2)c1	.	.	18µM*	.	.	.
O=C(O)CC(SCC(=O)Nc1ccc(Cl)c(S(=O)(=O)N2CCOCC2)c1)C(=O)O (centres undefined)	-15%	-5%	-18%	-1%	-22%	-4%
COc1ccc2cc(C(=O)N/N=C/c3sc4ccccc4c3O)ccc2c1	28µM*	-39%	?	-11%	35%	8%
CC(C)=CCc1cc(-c2oc3cc(O)cc(O)c3c(=O)c2O)ccc1O	-17%	7%	35µM*	-10%	-16%	-22%
